Reference: PubChem BioAssay (NCI)
About 79,000 compounds went through this panel and 15% of them were active in at least one assay; those are over-represented in the sample as a whole. Active and inactive are the calls of the source. Rule as the data show it: active = growth inhibition above about 70%; inactive = the rest.

Tests used:
[1] = NCI Yeast Anticancer Drug Screen. Data for the rad50 strain (AID 155);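 also: 0% = growth of vehicle-only cultures of the same strain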; details: S. cerevisiae rad50 strain growth inhibition; at 50.0 µM; active compounds read high
In short: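 Vehicle-treated cultures provide the reference for the growth inhibition reported for compound-exposed, repair-deficient yeast.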

[2] = NCI Yeast Anticancer Drug Screen. Data for the mec2-1 strain (AID 157); details: S. cerevisiae mec2-1 strain, at 50.0 µM, active compounds read high
In short: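 Strain: mec2-1 (DNA repair/cell cycle alteration). Compound exposure, then growth measured; inhibition expressed relative to vehicle.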

[3] = NCI Yeast Anticancer Drug Screen. Data for the sgs1 mgt1 strain (AID 161);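 also: 0% = growth of cultures given vehicle only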; details: S. cerevisiae sgs1 mgt1 strain, at 50.0 µM, active compounds read high
In short: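 Inhibition of yeast growth, normalised to vehicle-treated controls, is reported for a strain bearing genetic alterations in DNA damage repair.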

[4] = NCI Yeast Anticancer Drug Screen. Data for the cln2 rad14 strain (AID 165);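 also: 0% = growth equal to vehicle treated cultures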; details: S. cerevisiae cln2 rad14 strain, at 50.0 µM, active compounds read high
In short: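 Compounds are applied to the cln2 rad14 yeast strain, and growth is then compared with that of vehicle-treated cultures to give inhibition.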

[5] = NCI Yeast Anticancer Drug Screen. Data for the bub3 strain (AID 167); details: S. cerevisiae bub3 mutant strain, at 50.0 µM, active compounds read high
In short: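 Mutant yeast screening strain plus compound; vehicle-treated cultures serve as the 0% inhibition reference.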

[6] = NCI Yeast Anticancer Drug Screen. Data for the mlh1 rad18 strain (AID 175); details: S. cerevisiae mlh1 rad18 strain growth inhibition; at 50.0 µM; active compounds read high
In short: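 Read-out is yeast growth inhibition, calculated against vehicle-only controls. The compound was applied to a strain engineered with DNA damage repair alterations.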

Measured: growth inhibition

O=c1c2c(nc3n1CCC3)OC(c1ccccc1)C2 (stereo unspecified)
inactive: [1] 0.4% | [2] 4.3% | [3] -5.9% | [4] -44.8% | [5] -2.95% | [6] 12.6%

NC(=O)C1CCc2ccccc2C1 (stereo unspecified)
inactive: [1] 0.7% | [2] -15.1% | [3] 2.6% | [4] 3% | [5] -5.15% | [6] -9.45%

Clc1ccc(Nc2ncnc3oc(-c4ccccc4)c(-c4ccccc4)c23)cc1
inactive: [1] 6.7% | [2] 13% | [3] 1.3% | [4] -5.05% | [5] -4.1% | [6] 4.65%

OC1OC(CCl)C(Cl)C(O)C1O (stereo unspecified)
inactive: [1] 0.55% | [2] -2.95% | [3] 9.9% | [4] -11% | [5] -18.9% | [6] -16.6%

C=CCOC(=O)NC1C(OC(C)[C@@H](NC(=O)OCc2ccccc2)C(=O)OC(C)(C)C)OC(COC(C)=O)C(OC(C)=O)C1OC(C)=O (stereo partly specified)
inactive: [1] -26.9% | [2] -23.8% | [3] -16.4% | [4] 22.1% | [5] -1.55% | [6] -4.15%

CC(=O)Oc1cccc(O)c1
inactive: [1] -1.55% | [2] -3.65% | [3] -15.2% | [4] -22.5% | [5] -4.15% | [6] 3%

CC(=O)N(C)N=Nc1ccc(C(F)(F)F)cc1
inactive: [1] -7.7% | [2] -12.7% | [3] -9% | [4] -30.1% | [5] -5.8% | [6] -4.5%

[Br][Pt+2][Br].[NH-]c1ccc(F)cc1.[NH-]c1ccc(F)cc1
inactive: [1] 34.9% | [2] 9.2% | [3] 5.4% | [4] -8.3% | [5] -4.75% | [6] 24.9%

CC1OC(O)CC(NC(=O)C(F)(F)F)C1O (stereo unspecified)
inactive: [1] 3.6% | [2] -4.35% | [3] 9.65% | [4] -21.9% | [5] -1.1% | [6] -0.1%

Cc1nnnn1-c1ccc([N+](=O)[O-])cc1
inactive: [1] 8.45% | [2] 8.35% | [3] -1.5% | [4] -17.6% | [5] 0.75% | [6] 7.4%

O=C(CNc1c(Cl)cccc1Cl)NC1C=Cc2ccc(S(=O)(=O)Nc3c(Cl)cccc3Cl)cc2C1=O (stereo unspecified)
inactive: [1] 36.2% | [2] 12.9% | [3] 49% | [4] 5.35% | [5] 19% | [6] 22%

Cc1ccc(N=Nc2ccc(C)cc2NC(=O)/C=C/c2ccccc2)cc1
inactive: [1] -21.5% | [2] -34.5% | [3] 6.65% | [4] 8.4% | [5] -6.35% | [6] -8.65%

CSc1ccc2c(cc1=O)[C@@H](NC(=O)c1ccc([N+](=O)[O-])cc1)CCc1cc(O)c(O)c(O)c1-2
inactive: [1] 37.3% | [2] 33.5% | [3] 39.2% | [4] 23.1% | [5] 43.8% | [6] 50%

CCOC(=O)C(O)(NC(C)=O)C(F)(F)F (stereo unspecified)
inactive: [1] 27.9% | [2] -3.9% | [3] -0.8% | [4] 17.4% | [5] 0.2% | [6] -47.4%

Clc1ccc(N=Cc2ccccc2)cn1
inactive: [1] -13.6% | [2] 22.1% | [3] 37% | [4] -14.4% | [5] 6.55% | [6] 47.4%

COc1c(O)c2c3c(cc(C)cc3c1C(C)C)OC2
active: [1] 93.3% | [2] 94.5% | [3] 94.3% | [4] 93.1% | [5] 93.4% | [6] 93.1%

O=C(O)CC(=O)Nc1cc([N+](=O)[O-])ccc1OCc1ccccc1
inactive: [1] -2.95% | [2] 3.6% | [3] -1.1% | [4] -14.7% | [5] 5.7% | [6] 0.85%

O=C(Nc1ccccc1)n1cc(-c2ccccn2)c(N2CCOCC2)n1
inactive: [1] -4.6% | [2] -11.1% | [3] 6.15% | [4] -64.5% | [5] -12.9% | [6] -14.4%

CSc1nc2c(nc(N)n2C2OC(CO)C(O)C(O)C2O)c(=O)[nH]1 (stereo unspecified)
inactive: [1] -13.7% | [2] 8.45% | [3] -1.85% | [4] -1.2% | [5] -6.2% | [6] -8.9%

N#CCCN(CCC#N)c1ccc(C=O)cc1
inactive: [1] 20.3% | [2] 8.05% | [3] 17.2% | [4] -4.25% | [5] 26.6% | [6] 13.6%

NNC(=O)CSc1ncnc2nc[nH]c12
inactive: [1] 1.3% | [2] 9.8% | [3] 0.55% | [4] -3% | [5] 9.65% | [6] -0.5%

Cc1cc(=O)[nH]c(NN2C(Cl)C(=O)C2c2ccc(Cl)cc2)n1 (stereo unspecified)
inactive: [1] 10.6% | [2] 7.45% | [3] 4.2% | [4] -7.9% | [5] 8% | [6] -18.4%

Cc1cc2ncn(C3CCCO3)c2cc1C (stereo unspecified)
inactive: [1] 6.35% | [2] -6.1% | [3] -14.3% | [4] 3.45% | [5] 3.7% | [6] -23.1%

O=C(Nc1ccc(S(=O)(=O)N2CCCCC2)cc1)OC1CCCCCC1
inactive: [1] 10.1% | [2] 1.1% | [3] -8.5% | [4] 14.5% | [5] -4.05% | [6] 10.6%

c1ccc(SCCC(Sc2ccccc2)Sc2ccccc2)cc1
inactive: [1] -3.45% | [2] 5% | [3] -3.75% | [4] -13.8% | [5] -1.6% | [6] 3.65%

Cc1cc(C)c2c(ccc3ccccc32)n1
inactive: [1] -43.9% | [2] -21.4% | [3] -23.4% | [4] -5.75% | [5] -19.9% | [6] -33.5%

CCCCC/C=C1\CCC(CN2CCOCC2)C1=O (stereo unspecified)
active: [1] 89.5% | [2] 90.7% | [3] 91.9% | [4] 90.1% | [5] 90.3% | [6] 89%

COC(=O)C(Br)(C(=O)OC)C(c1ccccc1)c1ccccc1
inactive: [1] 38.1% | [2] 41.3% | [4] 26.2% | [5] 41.8% | [6] 37.3%
active: [3] 72.3%

Cc1ccc(OC/C=N\N=C(N)N)cc1C
inactive: [1] -7.9% | [2] 16.4% | [3] 41.3% | [4] -6% | [5] 8.3% | [6] 17.1%

O=C(c1no[n+]([O-])c1C(=O)c1csc2ccccc12)c1csc2ccccc12
inactive: [1] -9.7% | [2] -2.2% | [3] -31.9% | [4] -39.9% | [5] -10.3% | [6] -0.25%

CCC1=C/C(=N/O)C(C)=CC1(C)C(Cl)(Cl)Cl (stereo unspecified)
inactive: [1] 25.7% | [2] 7.65% | [3] 10% | [4] 17.2% | [5] 17.9% | [6] 48.5%

CCOc1ccccc1/C=C1\NC(=O)NC1=O
inactive: [1] -38.6% | [2] -35% | [3] -35% | [4] -14.9% | [5] 2.6% | [6] -6.7%

CCOC(=O)NN(C(=O)OCC)C(C(=O)C1=CCCCC1)N(NC(=O)OCC)C(=O)OCC
inactive: [1] -9.95% | [2] -1.15% | [3] 4.5% | [4] 0.2% | [5] 0.3% | [6] -2.85%

CCOC(=O)C(=CNc1ccc(F)c(F)c1)C(=O)OCC
inactive: [1] -0.4% | [2] 1.55% | [3] -8.35% | [4] -2.2% | [5] 26.1% | [6] -36%

O=c1[nH]c2ccccc2nc1/C=C\NC(=S)Nc1cc(Cl)ccc1Cl
inactive: [1] -45.5% | [2] -32.1% | [3] -44.1% | [4] -14.8% | [5] -30.6% | [6] -40.1%

CSc1ccc(NC(=O)c2ccc([N+](=O)[O-])cc2)cc1
inactive: [1] -1.1% | [2] 5.6% | [3] 10.3% | [4] -13.3% | [5] 25.9% | [6] 3.05%

COc1ccc(OC)c2c1CCCC2
inactive: [1] -8.4% | [2] -5.95% | [3] -1.65% | [4] -7.35% | [5] 0.95% | [6] 7.1%

Nc1nc(SCC(=O)c2ccc(F)cc2)sc1C(=O)c1ccc(F)cc1
inactive: [1] -9.75% | [2] 6.9% | [3] 1.4% | [4] 1.3% | [5] -0.9% | [6] 14%

Nc1ccc(OCCc2c(N)nc(N)nc2N)cc1
inactive: [1] -1.2% | [2] 7.15% | [3] 12.4% | [4] -4.05% | [5] 22.7% | [6] 9.7%

COc1ccc(CCCCC(=O)O)cc1
inactive: [1] -12.1% | [2] -3.4% | [3] -0.65% | [4] -2.7% | [5] -7.55% | [6] -9.1%

CCN(CC)C(=O)C(C(=O)OC)c1ccccc1 (stereo unspecified)
inactive: [1] -4.6% | [2] -9.75% | [3] 7.8% | [4] -27.6% | [5] 10% | [6] 7.1%
